This is a sample that favours compounds with a hit; in the whole collection about 5.8% have one here.
RORgamma inh: ROR gamma (mouse) transcription inhibition; Drosophila S2 Gal4-RORgamma UAS-luciferase reporter, 20 h; Potency, µM (top dose mostly 53.6 µM), for the others: at the highest dose activity change, negative = inhibition, actives largely listed as inhibitors; 310,000 tested, 5.4% active; AID 2551; further: potency means the concentration at half of the fitted maximal effect; on the % scale 0 is the no-effect control and ±100 the full control effect; nearly all actives have a fitted effect of over 60% in size
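Luminescence from a UAS-regulated Photinus luciferase reporter in stably transfected Drosophila Schneider cells is measured; decreased signal marks ROR gamma inhibition. Fusion expression is induced by 700 uM copper sulfate for 20 hr.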
TRPV1 PAM: potentiators of human vanilloid receptor 1 (TRPV1). TRPV1-expressing cells, Fluo-8 calcium influx, capsaicin EC20 potentiation. potentiation, % at 8.33 µM. 320,000 tested, 0.02% active. AID 540277; in the data active means potentiation above about 80%; inconclusive means between about 30% and that limit; further: 0% is about no effect
Target sequence (Q8NER1 whole entry, looked up): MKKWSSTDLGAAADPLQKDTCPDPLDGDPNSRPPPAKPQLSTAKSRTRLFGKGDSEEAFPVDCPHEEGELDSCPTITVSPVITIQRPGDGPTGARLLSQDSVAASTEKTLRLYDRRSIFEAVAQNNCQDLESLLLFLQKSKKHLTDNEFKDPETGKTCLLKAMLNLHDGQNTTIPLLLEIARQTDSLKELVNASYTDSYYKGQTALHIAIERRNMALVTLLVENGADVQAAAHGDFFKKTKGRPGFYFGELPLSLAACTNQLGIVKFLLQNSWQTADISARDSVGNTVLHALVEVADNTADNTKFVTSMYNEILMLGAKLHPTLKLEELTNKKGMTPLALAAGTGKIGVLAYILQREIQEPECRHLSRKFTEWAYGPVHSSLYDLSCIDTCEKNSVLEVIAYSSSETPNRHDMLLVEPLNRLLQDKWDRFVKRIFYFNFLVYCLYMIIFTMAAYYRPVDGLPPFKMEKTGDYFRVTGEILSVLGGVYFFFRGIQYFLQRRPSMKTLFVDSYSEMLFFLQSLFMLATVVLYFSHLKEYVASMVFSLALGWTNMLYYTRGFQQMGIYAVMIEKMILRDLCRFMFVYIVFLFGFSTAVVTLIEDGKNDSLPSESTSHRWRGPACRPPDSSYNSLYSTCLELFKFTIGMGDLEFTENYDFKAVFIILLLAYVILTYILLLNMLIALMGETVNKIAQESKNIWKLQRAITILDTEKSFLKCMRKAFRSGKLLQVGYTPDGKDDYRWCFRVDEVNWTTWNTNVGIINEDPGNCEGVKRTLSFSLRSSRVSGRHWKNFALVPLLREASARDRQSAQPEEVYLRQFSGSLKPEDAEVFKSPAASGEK
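TRPV1-expressing cells were cultured overnight at 35.5C and loaded with Fluo-8 calcium dye for 40 to 90 min at room temperature. After a 10 s baseline, compound was added and calcium influx was read kinetically for 3 min (ex 480/em 520 nm).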
Gal4-VP16 FLuc: inhibits Gal4-VP16 luciferase reporter, ROR gamma counter-screen. Drosophila S2 Gal4-VP16 UAS-luciferase, luminescence, 20 h. 310,000 tested, 3.5% active. Potency, µM (doses to about 53.6 µM), for inactives: top-dose activity, negative = inhibition, hits mostly inhibitors. AID 2546;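 further: Gal4-VP16 expression switched on by copper sulfate through the metallothionein promoter; potency means the concentration at half of the fitted maximal effect; on the % scale 0 is the no-effect control and ±100 the full control effect; nearly all actives have a fitted effect of over 50% in size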
uPA generation: blocks generation of uPA at the cell surface | cell surface uPA generation assay, qHTS | Potency, µM (top dose mostly 38.3 µM), inactives show at the top dose activity change, negative = inhibition, usual class: inhibitors | 330,000 tested, 0.31% active | AID 540303; active means well fitted inhibition curve with a large enough effect; inconclusive means small, poorly fitted or top-dose-only effect; inactive means no such curve, though single readings can be large or run the other way; tested in mouse RAW 264.7 cells; further: potency means the concentration at half of the fitted maximal effect; on the % scale 0 is the no-effect control and ±100 the full control effect; nearly all actives have a fitted effect of over 55% in size
TRPV1 ag: activates the human vanilloid receptor TRPV1. Q8NER1. TRPV1-expressing cells, Fluo-8 calcium influx, agonist mode. activation, % at 8.33 µM. 320,000 tested, 0.19% active; in the data active means activation above about 80%; inconclusive means between about 30% and that limit; further: 0% is about no effect
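TRPV1-expressing cells were cultured overnight at 35.5C and loaded with Fluo-8 calcium dye for 40 to 90 min at room temperature. After a 10 s baseline, compound was added and calcium influx was read kinetically for 3 min (ex 480/em 520 nm).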
* marks the source's active call; other numbers are inactive results; u = inconclusive; x = no result given; [ ] = another dose, or the depositor's remark. Unless noted, the call rests on the fitted dose curve; in most records, active means well fitted curve in the direction sought with a large enough effect; inconclusive means small, poorly fitted or top-dose-only effect, or another doubt; inactive means no such curve, though single readings can be large; an effect the other way counts as inactive or inconclusive.

SMILES	RORgamma inh	TRPV1 PAM	Gal4-VP16 FLuc	uPA generation	TRPV1 ag
COc1ccccc1CNC(=S)NCCc1ccccc1	2.51µM*	-26.3	u	-0.8%	u
CC1CCN(C(=S)NCCc2ccccc2)CC1	u	-3.1	u	x	u
COc1ccccc1NS(=O)(=O)c1ccc(C(=O)NCCCn2ccnc2)cc1	x	12.6	x	1.1%	-0.3
CC(=O)Nc1cccc2cccnc12	x	-6.3	x	x	0.4
COCCn1c(=O)c(-c2ccc(F)cc2)nc2cnc(OC)nc21	5.8%	x	2.5%	x	x
CC(C)(C)C(=O)N/C(N)=N/c1nc2ccccc2o1	3.98µM*	6.1	u	-8.4%	0.6
C=Cc1ccccn1	7.2%	x	-3.0%	x	x
S=C(NN=C(C1CC1)C1CC1)Nc1ccccc1	11.2µM*	0.5	17.8µM*	4.6%	-4.1
CCCCCCc1c(C)nc(-n2[nH]c(C)c(CCO)c2=O)[nH]c1=O	3.55µM*	-3.5	15.8µM*	1.9%	-4.8
COc1ccc(Cn2c(=O)sc3ccccc3c2=O)cc1	10.1%	-14.2	-6.5%	-0.1%	20.2
CCN(C(=O)CN1C(=O)/C(=C/c2ccccc2F)SC1=S)C1CCS(=O)(=O)C1 (stereo not drawn)	10µM*	28.4	-9.9%	-23.0%	1.8
Cc1ccc(-c2csc3nc[nH]c(=S)c23)cc1C	0.447µM*	5.0	u	-2.4%	4.4
COC(=O)C(CC(C)C)NS(=O)(=O)c1ccccc1Br (stereo not drawn)	u	x	12.3%	x	x
COC(=O)c1cc(OC)c(OC)cc1NC(=S)N1CCN(c2ccccn2)CC1	11.2µM*	-0.6	6.0%	0.6%	13.6
Clc1ccccc1-c1cc(NCc2ccccc2)ncn1	-0.7%	x	25.8%	x	x
COc1ccc(NS(=O)(=O)c2cccc(NC(=O)c3ccc(Cl)nc3)c2)cc1	u	-9.4	2.82µM*	-11.0%	2.6
CCOc1ccc(/C=N/NC(=O)c2c(-c3ccccc3)noc2C)cc1	u	4.0	u	6.0%	11.5
CN(C)S(=O)(=O)c1ccc(C(=O)OCc2nnc(-c3ccccc3)o2)cc1	31.9%	6.3	-10.9%	-0.6%	-0.4
Cc1nc(C(=O)Nc2cc(F)cc(Cl)c2)sc1C1(C)CC(c2ccccc2)=NO1 (stereo not drawn)	x	x	x	-20.1%	x
CC(=O)NC12CC3CC(C1)CC(C(=O)OCC(=O)c1ccc4c(c1)OCCO4)(C3)C2	14.1µM*	-20.0	u	-0.3%	u
C/C(CC(=O)Nc1ccc([N+](=O)[O-])cc1)=N\NC(=O)c1ccccc1O	11.2µM*	-32.3	15.8µM*	7.7%	u
CCCCC(=O)NC(=S)Nc1cccc(NC(=O)c2ccccc2)c1	2.24µM*	2.8	7.94µM*	5.9%	17.1
COc1cccc(-c2oc3ccccc3c(=O)c2O)c1	6.31µM*	x	7.94µM*	x	x
O=C(Nc1nc2cc3c(cc2s1)OCCO3)C1=COCCO1	1µM*	-27.8	2.24µM*	u	u
COc1cc(NC(=S)N2CCN(c3ccccn3)CC2)cc(OC)c1OC	-0.8%	11.1	1.1%	-1.8%	-2.3
SMILES	RORgamma inh	TRPV1 PAM	Gal4-VP16 FLuc	uPA generation	TRPV1 ag
O=c1c(-c2n[nH]c(=S)n2-c2ccccc2)cccn1Cc1cccc(Cl)c1	12.6µM*	7.1	-9.0%	-3.9%	2.8
CCCCCCCn1c(=O)c(C(=O)OC)c(N)c2ccccc21	1.78µM*	15.2	1.26µM*	-0.2%	26.1
COC(=O)c1c(/N=C/NOCc2ccc(Cl)cc2)sc2c1CCN(c1ncc(C(F)(F)F)cc1Cl)C2	-2.7%	8.0	10.9%	6.4%	-4.4
CCOC(=O)C1CCCN(C(=O)c2ccc(C)c([N+](=O)[O-])c2)C1 (stereo not drawn)	-2.2%	-0.2	-13.9%	2.8%	3.0
O=c1c(-c2ccc(O)cc2)coc2cc(O[C@@H]3O[C@H](CO)[C@@H](O)[C@H](O)[C@H]3O)cc(O)c12	12.9%	x	4.5%	x	x
O=[N+]([O-])c1ccc(NN=Cc2cccc3ccccc23)nc1	x	x	x	0.1%	x
